Source: PubChem BioAssay
BAZ2B inh: inhibitors of human BAZ2B bromodomain. Q9UIF8. AlphaScreen BAZ2B-H3K14Ac peptide displacement. Potency, µM (highest dose often 114 µM), for inactives: top-dose activity change, negative = inhibition, most hits filed as inhibitors. 4.4% of 360,000 active; also: % is scaled to controls: 0 for no effect and ±100 for the full control effect; nearly all actives have a fitted effect of over 60% in size
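Inhibition is scored as reduced AlphaScreen emission. The BAZ2B/b-H3(5-23)K14Ac complex (50 nM each) in PBS pH 7.4, 0.01% Tween-20 meets compound (up to 110 uM) for 30 min at RT before bead addition.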
L3MBTL1 block: blocks human L3MBTL1. Q9Y468. AlphaScreen L3MBTL1–H3K9me1 peptide binding. Potency, µM (series often up to 57.1 µM), for the others: at the top dose activity, negative = inhibition, actives largely listed as inhibitors. 0.66% of 230,000 active. AID 485360; also: % is scaled to controls: 0 for no effect and ±100 for the full control effect; nearly all actives have a fitted effect of over 60% in size
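AlphaScreen proximity signal between nickel-chelate acceptor and streptavidin donor beads (final 10 ug/mL) reports binding of 50 nM L3MBTL1 to 75 nM biotin-H3 K9me1 peptide; complex incubated with compounds 30 min at room temperature; cefsulodin titration as control.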
JMJD2A Tudor inh: inhibitors of human JMJD2A Tudor domain | O75164 | AlphaScreen JMJD2A-Tudor / H3K4me3 peptide binding | Potency, µM (titrated, usually from 114 µM), for inactives: at the top dose activity change, negative = inhibition, most hits filed as inhibitors | 4.4% of 390,000 active; also: % is scaled to controls: 0 for no effect and ±100 for the full control effect; nearly all actives have a fitted effect of over 50% in size
G9a inh: inhibitors of human histone lysine methyltransferase G9a; 8.8% of 350,000 active; AID 504332; Potency, µM (titrated, usually from 102 µM), for the others: top-dose activity, negative = inhibition, actives largely listed as inhibitors; G9a H3K9 monomethylation, AlphaScreen, 2 h; Q96KQ7; also: % is scaled to controls: 0 for no effect and ±100 for the full control effect; nearly all actives have a fitted effect of over 75% in size
Target sequence (Q96KQ7 913-1193 limits assumed): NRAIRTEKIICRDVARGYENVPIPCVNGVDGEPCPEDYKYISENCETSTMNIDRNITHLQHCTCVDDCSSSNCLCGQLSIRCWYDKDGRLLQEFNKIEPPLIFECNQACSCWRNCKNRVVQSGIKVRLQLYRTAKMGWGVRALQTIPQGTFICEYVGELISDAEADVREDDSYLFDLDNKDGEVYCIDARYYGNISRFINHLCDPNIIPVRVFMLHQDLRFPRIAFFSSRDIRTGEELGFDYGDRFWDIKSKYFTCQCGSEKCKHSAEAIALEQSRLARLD
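G9a (20 nM) preincubated 15 min RT with compounds, then 500 nM biotinylated H3K9 peptide and 20 uM SAM added; 2 h RT reaction. Monomethyl-H3K9 product detected by AlphaScreen with anti-H3K9me1 antibody, streptavidin donor and anti-rabbit IgG acceptor beads.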
HP1b chromo inh: blocks HP1-beta chromodomain binding to methylated histone tails. AID 540317. 0.56% of 390,000 active. Potency, µM (doses to about 114 µM), for the others: at the highest dose activity change, negative = inhibition, hits mostly inhibitors. P83916. AlphaScreen HP1-beta / biotin-H3K9me3 peptide binding; also: nearly all actives have a fitted effect of over 70% in size
Target sequence (P83916 whole entry, looked up): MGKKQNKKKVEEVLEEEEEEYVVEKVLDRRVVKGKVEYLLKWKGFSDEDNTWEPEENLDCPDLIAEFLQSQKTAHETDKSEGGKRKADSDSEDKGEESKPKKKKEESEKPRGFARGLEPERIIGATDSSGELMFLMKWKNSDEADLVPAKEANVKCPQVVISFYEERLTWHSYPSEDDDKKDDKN
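AlphaScreen: HP1-beta (50 nM) preformed 30 min with biotin-H3(1-18)K9me3 peptide (50 nM) in PBS pH 7.4, 0.01% Tween-20. Compound added for 30 min at RT, then streptavidin donor/nickel chelate acceptor beads (10 ug/mL) for 30 min.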
Starred values were filed as active, the others as inactive; u = inconclusive; x = no result given; [ ] = another dose, or the depositor's remark. Most compounds without a hit are left out; they make up all but 11% or so of the library. Calls follow the shape of the dose curve; as a rule, active = well fitted inhibition curve with a large enough effect; inconclusive = small, poorly fitted or top-dose-only effect; inactive = no such curve, though single readings can be large or run the other way. Potency is read from the fitted curve at half-maximal effect.

SMILES	BAZ2B inh	L3MBTL1 block	JMJD2A Tudor inh	G9a inh	HP1b chromo inh
CCCN(CCC)CCCNC(=O)C1CCN(c2nc3ccc(CC)cc3s2)CC1	-4.9%	x	-20.1%	-26.6%[59 µM]	-1.5%
CCOc1ccc(NC(=O)CSc2nccn2C2CCCC2)cc1	-33.9%	x	-27.7%	-5.4%[59 µM]	-20.9%
COc1ccc(/C=N/Nc2nnc(C)n2N)cc1OC(C)=O	-24.7%	x	-11.5%	44.7µM*	23.3%
Cn1cccc1/C=C1\SC(=S)N(NC(=O)c2ccccc2)C1=O	39.8µM*	-12.1%	u	u	u
O=C(Nc1ccc2c(c1)OCCO2)C1CC1c1ccccc1 (centres undefined)	-10.2%	2.9%	-19.6%	6.0%[59 µM]	11.3%
Cc1cccc(-n2ccnc2SCC(=O)Nc2cccc3ccccc23)c1	15.8µM*	x	31.6µM*	12.6µM*	u
CCOC(=O)c1cnc2ccccc2c1Nc1cc(C(=O)O)ccc1C	-0.6%	x	-3.0%[11.4 µM]	50.1µM*	48.6%
CC(=O)c1coc2c1cc(O)c1ccccc12	7.6%	x	-12.1%	-21.3%	9.5%
O=Cc1cc([N+](=O)[O-])ccc1N1CCN(Cc2ccc3c(c2)OCO3)CC1	u	x	u	44.7µM*	6.8%
CCCN(C(=O)Nc1cn(CC(C)C)c(=O)c2ccccc12)c1ccc(F)cc1	7.1%[57.1 µM]	x	-10.7%	-29.5%[59 µM]	13.4%
COc1ccccc1N1CCN(Cc2nc(N)nc(Nc3ccccc3)n2)CC1	-94.7%	-5.0%	50.1µM*	79.4µM*	14.0%
CC1C(=O)OC2C1CCC1(C)CCC(=O)C(C)C21 (centres undefined)	12.8%	x	50.1µM*	22.4µM*	51.0%
O=C(CSc1nnc(-c2ccccc2F)o1)NC1CCCCC1	8.8%	x	-14.5%	2.2%	33.0%
Cc1ccc(NC(=O)CSc2nnc(C)c(=O)n2N)c(C)c1	50.1µM*	u	-6.9%	1.78µM*	15.3%
C=C1CCC[C@]2(C)C[C@H]3OC(=O)C(CNCCN(CC)CC)[C@H]3CC12 (some centres undefined)	25.1µM*	x	1.78µM*	26.7%[0.501 µM]	u
COCCNCC(=O)Nc1ccc(OC(F)(F)F)cc1	50.1µM*	15.0%	0.794µM*	22.4µM*	u
COc1ccc(Cn2ccnc2SCC(=O)Nc2ccccc2F)cc1	u	x	-16.7%	u	6.7%
Cc1ccc2cc(CN(CC3CCCO3)C(=S)NCc3ccco3)c(=O)[nH]c2c1C (centres undefined)	u	-6.9%	u	44.7µM*	u
Nc1cc(S(=O)(=O)N2CCOCC2)ccc1N1CCCCC1	x	-5.0%	u	x	u
COc1cccc(CNC(=O)CSc2ncc(S(=O)(=O)c3ccc(C)c(Cl)c3)c(=O)[nH]2)c1	0.9%	x	-1.9%	-15.5%[59 µM]	27.6%[57 µM]
O=C(NNc1nc2cc3c(cc2s1)OCO3)c1ccc(F)cc1	16.4%	26.8%	-20.0%	8.91µM*	3.1%
CCC(=O)c1ccc(OCC(=O)N2CCCC2)c(OC)c1	50.1µM*	u	15.1%	x	34.0%
CCCN1C(=O)C(Cc2nc3ccccc3c(=O)n2CC)c2cc(Br)ccc21 (centres undefined)	-36.4%	x	-24.2%	-36.8%[59 µM]	17.6%
COc1cc(OC)cc(C(=O)NCC(=O)N2CC=C(c3ccccc3)CC2)c1	-16.0%	29.1%	-15.5%	50.1µM*	17.3%
CSc1ccc(/C=N/Nc2ccc(Cl)c(C(=O)O)c2)cc1	-37.0%	-6.5%	-35.9%	10µM*	1.0%
SMILES	BAZ2B inh	L3MBTL1 block	JMJD2A Tudor inh	G9a inh	HP1b chromo inh
Cc1ccc(C(C(=O)NC2CCCCC2)N(Cc2ccccc2)C(=O)Cc2c[nH]c3ccccc23)o1 (centres undefined)	u	-11.3%	u	2.51µM*	1.2%
Cc1ccc(C)c(NC(=O)CN2CCSc3ccc(S(=O)(=O)N4CCCC4)cc32)c1	-16.4%	x	-25.9%	u	16.0%[57 µM]
Cc1ccn2c(Nc3c(C)cccc3C)c(-c3ccc(Cl)s3)nc2c1	5.62µM*	x	u	7.08µM*	u
COc1ccccc1C(NC(C)=O)c1cc(Cl)c2cccnc2c1O (centres undefined)	-12.9%	x	u	18.0%	35.6%
C/C(=N/NC(=O)COc1cc(C)ccc1C(C)C)C(=O)O	-3.0%	x	-19.6%	u	50.8%
COc1ccc(C(CNC(=O)Cn2c(=O)oc3ccccc32)N(C)C)cc1 (centres undefined)	-28.9%	x	-6.2%	8.91µM*	34.8%
O=C(Oc1csc(=S)n1C(=O)c1ccccc1)c1ccccc1	u	x	35.5µM*	1µM*	50.1µM*
Cc1ccc(S(=O)(=O)Nc2cccc3ccccc23)cc1	x	x	-11.0%	x	12.0%
O=C(O)c1ccccc1-c1ccccc1C(=O)NCc1ccco1	9.3%	-7.6%	-34.6%	50.1µM*	14.9%
COC(=O)c1sc2cccc(F)c2c1S(=O)(=O)NCc1ccc(F)cc1	-18.3%	x	-25.3%	-3.2%[59 µM]	2.3%
